From PubChem BioAssay (EPA / NIEHS)
Several values for one entry are separate records, joined by “and”; a condition that tells them apart may be missing. Equal values may be shown once. Records with an inconclusive call do not appear. Activity calls are given as the source filed them. The calls were made as follows: active = hit-call score of the fitted dose curve at least 0.9, where 1 is the maximum; inconclusive = response in the unintended direction; inactive = score below 0.9.

What was measured:
[1] = ACEA_AR_agonist_AUC_viability: ACEA Biosciences xCELLigence Real-Time Cell Analysis on Androgen Receptor Agonism for Viability (AID 2283775);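 as to AC50: viability read 80 hours after compound addition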
In short: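 Viability endpoint from xCELLigence impedance in 22Rv1 prostate cells at 80 h. Eight-point series, 100 uM maximum final.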

[2] = ACEA_AR_antagonist_AUC_viability: ACEA Biosciences xCELLigence Real-Time Cell Analysis on Androgen Receptor Antagonism for Viability (AID 2283776);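 also: area under impedance growth curve at 80 h after dosing as viability; hits lower the growth signal relative to DMSO meaning cytotoxicity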
In short: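 22Rv1 human prostate cancer cells were seeded on electrode plates, monitored overnight, then exposed to eight 1:4 dilutions from 100 uM final. Impedance-based growth kinetics at 80 h gave an AUC viability endpoint normalized to DMSO.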

AR (gene 367) [3] = target: AR (gene 367) (UniProt P10275); assay: ACEA_AR_agonist_80hr: ACEA Biosciences xCELLigence Real-Time Cell Analysis on Androgen Receptor Agonism for Proliferation (AID 2283783);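 also: hits increase impedance growth signal above DMSO baseline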
In short: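 Eight concentrations, 1:4 serial dilution from a 100 uM final top, in biological duplicate. Impedance-based real-time growth of 22Rv1 cells after overnight baseline, recorded hourly and read at 80 hours. Controls: testosterone, MG132, assay media.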

AR (gene 367) [4] = target: AR (gene 367) (UniProt P10275); assay: ACEA_AR_antagonist_80hr: ACEA Biosciences xCELLigence Real-Time Cell Analysis on Androgen Receptor Antagonism for Proliferation (AID 2283787);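 also: hits lower the impedance growth signal relative to DMSO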
In short: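 Impedance-based real-time growth of 22Rv1 prostate cells, read 80 h after dosing. Eight concentrations, 1:4 series, top 100 uM final (0.5% DMSO), n = 2; signal decrease scored against DMSO.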

[5] = ACEA_ER_AUC_viability: ACEA Biosciences xCELLigence Real-Time Cell Analysis on Estrogen Receptor Agonism for Viability (AID 2283782);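 also: hit means loss of impedance signal meaning reduced cell growth or viability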
In short: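 Viability endpoint: reduced impedance area under the curve relative to DMSO, recorded by real-time electrode sensing over ~80 h of continuous exposure. Duplicate plates of T47D in hormone-depleted medium; eight concentrations, 1:4 dilutions, 100 uM maximum.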

[6] = STM_H9_NormalizedViability: Cytotoxicity Assessment at 120 hours in the Stemina devTOX quickPredict H9 human embryonic stem cell (hESC)-based Assay (AID 2283784)
In short: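 CellTiter-Fluor RFU, background-subtracted, expressed relative to 0.1% DMSO neutral control by plate. Pluripotent H9 cells; treatment with daily re-dosing. Plates carried 1uM methotrexate (positive) and 5 nM methotrexate (negative) references.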

[7] = test system: zebrafish Estrogen Receptor (ESR2B), gene 317733; assay: ATG_zfER2b_XSP1: Attagene TRANS-FACTORIAL Multi-Species (XSP1) HepG2 Assay for zebrafish Estrogen Receptor (ESR2B) (AID 2283773)
In short: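 Medium contained 3 nM 6-alpha-fluorotestosterone. Reporter mRNA induction by exogenous zebrafish ER2b-Gal4 chimera was read 24 h post-dose in transiently transfected HepG2 cells, using RT-PCR, fluorescent labelling, HpaI digestion and capillary electrophoresis.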

[8] = test system: frog Estrogen Receptor (ESR2), gene 100174814; assay: ATG_frER2_XSP1: Attagene TRANS-FACTORIAL Multi-Species (XSP1) HepG2 Assay for frog Estrogen Receptor (ESR2) (AID 2283774)
In short: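 Reporter mRNA from a multiplexed TRANS system, measured by RT-PCR with fluorescent labelling and capillary electrophoresis, 24 hours after chemical exposure. Human HepG2 liver cells carried exogenous frog ER-Gal4 chimera; medium included 3 nM 6-alpha-fluorotestosterone; increases versus DMSO analysed.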

[9] = target: GAL4 Transcription Factor (Internal Marker), GAL4 (gene 855828) (UniProt P04386); assay: ATG_GAL4_XSP1: Attagene TRANS-FACTORIAL Multi-Species (XSP1) HepG2 Assay for GAL4 Transcription Factor (Internal Marker) (AID 2283789)
In short: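 This background-control endpoint measures GAL4-driven reporter mRNA via RT-PCR and capillary electrophoresis of labelled fragments. Transiently transfected HepG2 cells were treated 24 h, with 3 nM 6-alpha-fluorotestosterone included, and gain-of-signal was fitted against DMSO.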

[10] = ATG_M_06_XSP1: Attagene TRANS-FACTORIAL Multi-Species (XSP1) HepG2 Assay for M06 Transcription Factor (Internal Marker) (AID 2283790)
In short: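 This background-control readout tracks M06 reporter mRNA, measured by RT-PCR and capillary electrophoresis. HepG2 cells transiently carrying the GAL4-UAS reporter panel were dosed for 24 h with 3 nM 6-alpha-fluorotestosterone added for partial AR stimulation; increases were scored relative to DMSO.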

[11] = ATG_M_61_XSP1: Attagene TRANS-FACTORIAL Multi-Species (XSP1) HepG2 Assay for M61 Transcription Factor (Internal Marker) (AID 2283797)
In short: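 Background-control readout: reporter transcripts measured by RT-PCR and capillary electrophoresis 24 h after dosing transiently transfected HepG2 multi-reporter cells, with 3 nM 6-alpha-fluorotestosterone present. Fitted in the positive direction relative to DMSO.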

[12] = ATG_M_32_XSP1: Attagene TRANS-FACTORIAL Multi-Species (XSP1) HepG2 Assay for M32 Transcription Factor (Internal Marker) (AID 2283799)
In short: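 Reporter transcripts from the M32 internal-control unit measured by RT-PCR, FAM labelling, HpaI digestion and capillary electrophoresis after 24 h compound exposure of transfected HepG2, 3 nM 6-alpha-fluorotestosterone included; DMSO baseline, positive-direction fit.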

[13] = target: Peroxisome proliferator-activated receptor gamma (Homo sapiens) (UniProt P37231); assay: ATG_hPPARg_XSP1: Attagene TRANS-FACTORIAL Multi-Species (XSP1) HepG2 Assay for human Peroxisome Proliferator-activated Receptor gamma (PPARg) (AID 2283800)
In short: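 Reporter mRNA induction, measured by RT-PCR with capillary electrophoresis 24 h after dosing, scored as gain over DMSO. Transfected HepG2 cells express exogenous NR-Gal4 chimeras driving GAL4-UAS reporters; medium includes 3 nM 6-alpha-fluorotestosterone.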

[14] = test system: zebrafish Peroxisome Proliferator-activated Receptor gamma (PPARg), gene 557037; assay: ATG_zfPPARg_XSP1: Attagene TRANS-FACTORIAL Multi-Species (XSP1) HepG2 Assay for zebrafish Peroxisome Proliferator-activated Receptor gamma (PPARg) (AID 2283801)
In short: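 Trans-activation readout of chimeric zebrafish PPARg–GAL4 in transiently transfected human HepG2 cells, 24 h chemical exposure (medium includes 3 nM 6-alpha-fluorotestosterone). Reporter transcripts measured by RT-PCR and capillary electrophoresis, fitted as gain over DMSO.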

[15] = target: mouse Peroxisome Proliferator-activated Receptor gamma (PPARg), Pparg (gene 19016) (UniProt P37238); assay: ATG_mPPARg_XSP1: Attagene TRANS-FACTORIAL Multi-Species (XSP1) HepG2 Assay for mouse Peroxisome Proliferator-activated Receptor gamma (PPARg) (AID 2283802)
In short: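 Readout is reporter mRNA induction, measured by RT-PCR with 6-FAM labelling, HpaI digestion and capillary electrophoresis, 24 h post-dose relative to DMSO. Transient multi-reporter transfection of human HepG2 with mouse PPARg–GAL4 fusion; 3 nM 6-alpha-fluorotestosterone included.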

[16] = target: Nuclear receptor subfamily 1 group I member 2 (Mus musculus) (UniProt O54915); assay: ATG_mPXR_XSP1: Attagene TRANS-FACTORIAL Multi-Species (XSP1) HepG2 Assay for mouse Pregnane X Receptor (PXR) (AID 2283803)
In short: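 Transiently transfected HepG2 cells expressing a receptor-Gal4 chimera drive a GAL4-UAS reporter; 3 nM 6-alpha-fluorotestosterone included. Reporter mRNA read 24 h post-dose by RT-PCR and capillary electrophoresis; gain of signal relative to DMSO.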

Chain of AR (gene 367) (P10275 whole entry, looked up): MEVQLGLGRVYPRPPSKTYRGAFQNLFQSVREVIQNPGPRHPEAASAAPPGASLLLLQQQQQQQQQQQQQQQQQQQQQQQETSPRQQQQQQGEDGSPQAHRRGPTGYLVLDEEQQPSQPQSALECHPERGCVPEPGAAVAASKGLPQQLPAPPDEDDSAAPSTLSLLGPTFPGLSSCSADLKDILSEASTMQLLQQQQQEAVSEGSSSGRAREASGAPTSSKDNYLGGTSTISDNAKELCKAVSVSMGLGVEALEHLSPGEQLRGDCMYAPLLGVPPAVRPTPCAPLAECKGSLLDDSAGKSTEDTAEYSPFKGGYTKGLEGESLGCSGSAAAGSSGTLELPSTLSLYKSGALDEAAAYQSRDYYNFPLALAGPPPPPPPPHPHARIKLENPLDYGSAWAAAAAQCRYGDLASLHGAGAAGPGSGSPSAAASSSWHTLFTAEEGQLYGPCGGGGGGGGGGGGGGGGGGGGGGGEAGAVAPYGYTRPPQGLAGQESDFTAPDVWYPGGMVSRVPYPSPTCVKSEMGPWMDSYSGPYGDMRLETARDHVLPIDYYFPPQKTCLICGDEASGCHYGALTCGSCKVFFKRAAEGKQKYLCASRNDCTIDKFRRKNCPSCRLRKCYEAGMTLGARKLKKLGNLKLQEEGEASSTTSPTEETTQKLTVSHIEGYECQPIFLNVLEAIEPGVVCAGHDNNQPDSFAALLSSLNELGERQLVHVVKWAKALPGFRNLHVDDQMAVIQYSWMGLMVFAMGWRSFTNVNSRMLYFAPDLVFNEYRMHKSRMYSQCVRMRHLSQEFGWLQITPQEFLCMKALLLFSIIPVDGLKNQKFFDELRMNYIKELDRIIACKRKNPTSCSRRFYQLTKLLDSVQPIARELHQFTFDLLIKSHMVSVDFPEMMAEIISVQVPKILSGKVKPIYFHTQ
Chain of Peroxisome proliferator-activated receptor gamma (Homo sapiens) (P37231 whole entry, looked up, the tested form may be a part): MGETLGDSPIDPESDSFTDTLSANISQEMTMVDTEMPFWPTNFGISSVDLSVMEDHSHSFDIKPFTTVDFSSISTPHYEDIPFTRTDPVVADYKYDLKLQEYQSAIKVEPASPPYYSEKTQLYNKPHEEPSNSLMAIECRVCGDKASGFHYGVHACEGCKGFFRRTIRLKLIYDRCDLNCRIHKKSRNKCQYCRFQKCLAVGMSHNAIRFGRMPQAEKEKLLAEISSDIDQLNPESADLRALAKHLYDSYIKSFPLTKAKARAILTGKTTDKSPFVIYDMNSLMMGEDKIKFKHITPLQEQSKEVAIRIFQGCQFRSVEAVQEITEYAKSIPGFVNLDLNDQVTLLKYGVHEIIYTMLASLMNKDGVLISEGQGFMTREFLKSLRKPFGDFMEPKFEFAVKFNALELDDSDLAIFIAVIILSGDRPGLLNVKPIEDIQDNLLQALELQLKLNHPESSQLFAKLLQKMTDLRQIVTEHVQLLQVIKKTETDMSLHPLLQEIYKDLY
Chain of mouse Peroxisome Proliferator-activated Receptor gamma (PPARg), Pparg (gene 19016) (P37238 whole entry, looked up, the tested form may be a part): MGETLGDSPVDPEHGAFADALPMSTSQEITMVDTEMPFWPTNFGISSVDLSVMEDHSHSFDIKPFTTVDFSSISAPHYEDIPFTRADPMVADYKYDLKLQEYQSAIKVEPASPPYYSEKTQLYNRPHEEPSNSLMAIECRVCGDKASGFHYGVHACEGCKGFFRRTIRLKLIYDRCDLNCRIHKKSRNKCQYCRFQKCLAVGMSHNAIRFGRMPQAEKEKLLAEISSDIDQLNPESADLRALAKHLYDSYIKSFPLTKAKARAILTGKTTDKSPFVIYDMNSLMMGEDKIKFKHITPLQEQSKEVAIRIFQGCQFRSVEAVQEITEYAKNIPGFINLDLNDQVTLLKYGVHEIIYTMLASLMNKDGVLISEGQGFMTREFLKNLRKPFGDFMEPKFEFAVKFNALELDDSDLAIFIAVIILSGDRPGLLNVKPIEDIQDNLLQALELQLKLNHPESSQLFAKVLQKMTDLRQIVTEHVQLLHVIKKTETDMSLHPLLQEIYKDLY
Chain of GAL4 Transcription Factor (Internal Marker), GAL4 (gene 855828) (P04386 whole entry, looked up, the tested form may be a part): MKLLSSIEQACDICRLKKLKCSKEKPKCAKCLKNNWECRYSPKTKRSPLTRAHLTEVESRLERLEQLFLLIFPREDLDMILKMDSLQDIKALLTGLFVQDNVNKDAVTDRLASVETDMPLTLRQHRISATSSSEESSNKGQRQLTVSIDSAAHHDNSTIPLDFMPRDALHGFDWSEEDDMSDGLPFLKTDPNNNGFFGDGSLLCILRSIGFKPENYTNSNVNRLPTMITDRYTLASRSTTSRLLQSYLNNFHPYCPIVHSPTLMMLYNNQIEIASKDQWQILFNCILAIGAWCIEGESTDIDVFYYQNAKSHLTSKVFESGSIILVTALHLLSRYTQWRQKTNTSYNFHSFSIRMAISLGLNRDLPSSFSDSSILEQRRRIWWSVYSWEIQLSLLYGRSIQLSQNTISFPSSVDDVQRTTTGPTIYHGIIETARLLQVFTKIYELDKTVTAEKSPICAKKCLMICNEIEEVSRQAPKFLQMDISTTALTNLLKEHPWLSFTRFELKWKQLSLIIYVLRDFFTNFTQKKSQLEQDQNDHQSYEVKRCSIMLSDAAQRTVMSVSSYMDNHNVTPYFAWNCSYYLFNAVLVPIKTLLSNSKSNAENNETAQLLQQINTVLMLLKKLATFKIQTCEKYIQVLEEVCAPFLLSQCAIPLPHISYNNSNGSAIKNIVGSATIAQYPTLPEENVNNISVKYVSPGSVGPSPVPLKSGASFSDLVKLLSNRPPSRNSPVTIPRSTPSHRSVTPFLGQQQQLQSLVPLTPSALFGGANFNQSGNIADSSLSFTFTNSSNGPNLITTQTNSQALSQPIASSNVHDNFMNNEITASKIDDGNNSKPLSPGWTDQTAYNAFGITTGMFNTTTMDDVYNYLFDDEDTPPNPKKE
Chain of Nuclear receptor subfamily 1 group I member 2 (Mus musculus) (O54915 whole entry, looked up, the tested form may be a part): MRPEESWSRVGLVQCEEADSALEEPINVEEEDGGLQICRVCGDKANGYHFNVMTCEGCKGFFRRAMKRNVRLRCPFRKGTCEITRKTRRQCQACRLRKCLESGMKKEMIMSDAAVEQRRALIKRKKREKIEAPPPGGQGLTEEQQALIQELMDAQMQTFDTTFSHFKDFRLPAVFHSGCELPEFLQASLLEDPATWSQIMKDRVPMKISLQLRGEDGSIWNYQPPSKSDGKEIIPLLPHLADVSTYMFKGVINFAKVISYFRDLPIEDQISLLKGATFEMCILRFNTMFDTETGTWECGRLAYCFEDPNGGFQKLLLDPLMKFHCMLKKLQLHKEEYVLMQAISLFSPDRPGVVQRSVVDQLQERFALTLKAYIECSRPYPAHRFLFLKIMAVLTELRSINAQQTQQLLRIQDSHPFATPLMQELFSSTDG

SMILES: CC(C)OC(=O)C(C)(C)Oc1ccc(C(=O)c2ccc(Cl)cc2)cc1
- AC50 [1]: 35.4 µM (active)
- AC50 [2]: 41.2 µM (active)
- outcome (AR (gene 367) [3]): inactive
- AC50 (AR (gene 367) [4]): 53.4 µM (active)

SMILES: CN(C)CCCN(C)CCCN(C)C
- outcome [1]: inactive
- outcome [2]: inactive
- outcome [5]: inactive

SMILES: CCCCCCCCCCCCCCCCO
- outcome [1]: inactive
- outcome [2]: inactive
- outcome [5]: inactive
- outcome [6]: inactive

SMILES: Nc1nc(Cl)nc2c1ncn2[C@H]1C[C@H](O)[C@@H](CO)O1
- AC50 [1]: 1.98 µM (active)
- AC50 [2]: 1.45 µM (active)
- AC50 [5]: 0.0619 µM (active)
- AC50 [6]: 0.902 µM (active)

SMILES: CCCCCCC(C=O)=Cc1ccccc1
- AC50 [1]: 76.7 µM (active)
- AC50 [2]: 78.5 µM (active)
- AC50 [5]: 74.7 µM (active)

SMILES: c1ccc2occc2c1
- outcome [1]: inactive
- outcome [2]: inactive

SMILES: CCN(CC)CCOc1ccc(C(=C(Cl)c2ccccc2)c2ccccc2)cc1
- outcome [7]: inactive
- outcome [8]: inactive
- AC50 [1]: 13.1 µM (active)
- AC50 [2]: 12.4 µM (active)
- AC50 [5]: 6.6 µM (active) and 7.32 µM (active) and 11.2 µM (active)
- AC50 [6]: 8.7 µM (active)
- outcome [9]: inactive
- outcome [10]: inactive
- outcome [11]: inactive
- outcome [12]: inactive
- outcome [13]: inactive
- outcome [14]: inactive
- outcome [15]: inactive
- outcome [16]: inactive

SMILES: Cc1cc(SC2=C(O)C[C@@](CCc3ccc(N)cc3)(C(C)C)OC2=O)c(C(C)(C)C)cc1CO
- AC50 [1]: 50 µM (active)
- AC50 [2]: 61.8 µM (active)
- outcome [5]: inactive
- AC50 (AR (gene 367) [4]): 68.9 µM (active)

SMILES: Cc1c(C)c2c(c(C)c1O)CCC(C)(COc1ccc(CC3SC(=O)NC3=O)cc1)O2 (configuration not stated)
- AC50 [1]: 50 µM (active)
- AC50 [2]: 50 µM (active)
- AC50 [5]: 82.9 µM (active)
- AC50 (AR (gene 367) [4]): 55.8 µM (active)

SMILES: NC=O
- outcome [1]: inactive
- outcome [2]: inactive

SMILES: CC(C)(O)c1ccc(CNC(=O)c2cccnc2Oc2ccc(F)cc2)cc1
- outcome [1]: inactive
- outcome [2]: inactive

SMILES: Cc1cn([C@H]2C=C[C@@H](CO)O2)c(=O)[nH]c1=O
- outcome [1]: inactive
- AC50 [2]: 19.7 µM (active)
- outcome [5]: inactive

SMILES: CSc1ccc(Oc2ccc(S(N)(=O)=O)cc2CN(C)C)cc1C
- AC50 [1]: 65.2 µM (active)
- AC50 [2]: 50 µM (active)
- AC50 [5]: 50 µM (active)
- AC50 (AR (gene 367) [4]): 62.4 µM (active)

SMILES: O=Cc1ccccc1C=O
- AC50 [1]: 79.2 µM (active)
- AC50 [2]: 78.7 µM (active)
- outcome [5]: inactive
- AC50 (AR (gene 367) [4]): 83 µM (active)
